CYP2C19 act: human CYP2C19 activators, primary screen, biochemical, luminescence. Cytochrome P450 2C19 (Homo sapiens), P33261. activation factor at 5 µM. 96,000 tested, under 10 active. recombinant CYP2C19, luciferin-H EGE luminescence; active compounds read high; 0 = fully inhibited enzyme, 1 = untreated enzyme;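 active = activation factor of at least 2 at 5 µM in the primary screen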;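 note: 0 = wells with 2.5 mM tranylcypromine and 1 = vehicle-only wells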
Target sequence (P33261 whole entry, looked up): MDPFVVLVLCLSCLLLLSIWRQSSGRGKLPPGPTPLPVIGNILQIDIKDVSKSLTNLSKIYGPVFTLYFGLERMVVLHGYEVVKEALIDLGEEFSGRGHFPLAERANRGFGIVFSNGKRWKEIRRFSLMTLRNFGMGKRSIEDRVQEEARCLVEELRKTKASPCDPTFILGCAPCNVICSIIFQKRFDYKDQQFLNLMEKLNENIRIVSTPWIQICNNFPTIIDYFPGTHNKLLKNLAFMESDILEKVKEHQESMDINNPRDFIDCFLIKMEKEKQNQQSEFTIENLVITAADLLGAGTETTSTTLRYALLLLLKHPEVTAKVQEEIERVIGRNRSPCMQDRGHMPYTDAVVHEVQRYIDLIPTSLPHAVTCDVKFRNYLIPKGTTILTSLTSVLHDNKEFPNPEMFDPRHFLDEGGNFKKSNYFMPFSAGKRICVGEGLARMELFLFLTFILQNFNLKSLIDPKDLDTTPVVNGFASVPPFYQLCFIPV
CYP2C9 act: human CYP2C9 activators, primary screen, biochemical, luminescence | Cytochrome P450 2C9 (Homo sapiens), P11712 | recombinant CYP2C9, luciferin-H conversion; active compounds read high; factor 1 = untreated enzyme, 0 = blocked | activation factor at 5 µM | 96,000 compounds, 1.4% hits;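 active = activation factor of 2 or more for CYP2C9 at a 5 µM dose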;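 note: 0 = sulfaphenazole-blocked wells and 1 = vehicle-only wells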
CYP2C9 inhib: blockers of cytochrome P450 2C9 activity – biochemical, luminescence, ADME assay, primary screen | P11712 | inhibition, % at 5 µM | CYP2C9 Supersomes, luciferin-H conversion | AID 777, 2007 | 96,000 compounds, 20% hits;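 active = blocking of liver enzyme CYP2C9 beyond about 50% at 5 µM, limit read from the data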
Cav3 T inh: Cav3.2 calcium influx blockers – cell-based, Fluo-4 calcium fluorescence, FDSS, MLSMR library, primary screen. Cav3.2-expressing cells; active compounds read low. 100,000 compounds, 4% hits. B-score at 10 µM;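 active = single-dose well whose peak fluorescence ratio is a statistical outlier from its plate by either plate-standardised score or position-corrected B-score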
CYP2C19 inh: blockers of cytochrome P450 2C19 activity – biochemical, luminescence, ADME assay, primary screen | P33261 | CYP2C19 Supersomes, luciferin-H EGE luminescence, 30 min | inhibition, % at 5 µM | 96,000 compounds, 21% hits;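 active = CYP2C19 inhibition above a set limit at 5 µM in the primary screen, cut at about 50% in these data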;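 note: plate controls were negative control wells for no effect and 2.5 mM tranylcypromine positive control for full effect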
* = called active by the depositor; x = no result given. Sampled rows, rich in hits. Any-hit rate of the full collection: about 27%.

SMILES	CYP2C19 act	CYP2C9 act	CYP2C9 inhib	Cav3 T inh	CYP2C19 inh
Cc1ccc(NC(=O)C(C)Sc2nnc(-c3cccnc3)n2-c2ccccc2)cc1 (centres undefined)	1	1	-3.5	-4.78	0.6
Cc1cc2oc3ccc(NCCCn4ccnc4)cc3c(=O)c2cc1C	x	x	x	0.0718	x
COc1ccccc1CC(=O)Nc1ccc(OC)c(OC)c1	0.7	1.2	-18.4	0.248	28.8
CCC(c1nnnn1C(C)(C)CC)N(CCCO)Cc1cc2cccc(C)c2[nH]c1=O (centres undefined)	0.3	0.3	75.0*	x	71.0*
Cc1c(C(=O)N2CCN(c3ccccc3)CC2)sc2ncnc(N3CCC(C)CC3)c12	0.4	0.5	49.2	x	61.3*
CCOC(=O)C1=C(C)OC(N)=C(C#N)C1c1c(C)nn(-c2ccc(C)cc2)c1Cl (centres undefined)	0	0	97.3*	x	99.9*
CCOC(=O)C1CCCN(C(=O)c2cc(Nc3ccc(OC)c(OC)c3)nc3ccccc23)C1 (centres undefined)	0.5	0.3	75.0*	-0.833	47.6
CN1C(=O)c2cccc(NC(=O)Cc3ccccc3)c2C1=O	0.6	0.4	57.7*	-0.181	44.0
CCc1cccc(OCCCN2C(=O)NC(C)(C)C2=O)c1	0.1	0.4	59.9*	0.139	91.5*
Cc1nnc(SCc2ccccc2)nc1-c1ccccc1	x	x	x	0.367	x
C=CCOC(=O)c1sc(NC(=O)c2ccco2)nc1C	0.8	0.2	81.8*	0.92	16.3
Cc1ccc(S(=O)(=O)N(C)CCCC(=O)n2nc(C)cc2C)cc1	0.1	1.9	-89.3	-0.768	88.8*
CCOC(=O)COc1ccc2c(c1)C(=O)CC1(CCN(C(C)=O)CC1)O2	1.1	1	-1.2	1.03	-7.4
O=C(Nc1nc2cc(Cl)ccc2s1)C1CCCN(S(=O)(=O)c2cccc3cccnc23)C1 (centres undefined)	0.9	2.1*	-106.4	-0.321	7.0
CC1(C)CC(=O)C2=C(C1)N(c1ccc(F)cc1)C(=O)C2(O)C(F)(F)F (centres undefined)	0.5	0.9	14.1	x	50.4*
CCN(CC)C(=O)c1ccc(CS(=O)(=O)c2ccc(OC)cc2)o1	x	x	x	2.41	x
Cc1cc(C)cc(N(C(=O)Cc2cccs2)C(C(=O)NC2CCCCC2)c2ccccn2)c1 (centres undefined)	0.9	0.9	12.5	-5.26*	11.4
O=C1c2cc(S(=O)(=O)NCCCO)ccc2-c2ccc(S(=O)(=O)NCCCO)cc21	1	0.4	58.2*	x	3.6
Cn1c(C2CC(=O)N(Cc3ccccc3)C2)nc2ccccc21 (centres undefined)	0.2	0.9	14.5	0.741	76.2*
CCSc1nc(N)nc(-c2cccs2)c1C#N	0.6	0.3	71.8*	x	37.1
Cc1ccc(NC(=O)CN(C)S(=O)(=O)c2cccs2)cc1F	0.3	0.7	31.6	0.553	68.6*
COc1ccc(OCCOCCN2CCc3ccccc3C2)cc1	0.4	0.9	6.8	-0.324	59.2*
CSc1cccc(NC(=O)CN2C(=O)c3ccccc3S2(=O)=O)c1	0.7	0.6	38.3	0.395	34.6
O=C(CSc1nc(-c2ccccc2)c(-c2ccccc2)[nH]1)N1CCN(S(=O)(=O)c2ccccc2)CC1	0.1	0.2	79.8*	-6*	86.4*
O=C(NN=C1c2ccccc2-c2ccccc21)c1ccccc1Br	0.6	0.8	19.1	-4.01*	38.1
SMILES	CYP2C19 act	CYP2C9 act	CYP2C9 inhib	Cav3 T inh	CYP2C19 inh
O=C(CCn1ccc2ccccc21)NC1CCCc2ccccc21 (centres undefined)	0.1	0.4	60.4*	x	93.1*
Nn1cc(-c2ccccc2)nc1SCC(=O)N1CCN(S(=O)(=O)c2ccccc2)CC1	0.6	0.9	6.8	2.09	40.7
COc1ccc(C(=O)Nc2cccc(C(C)=O)c2)c(OC)c1OC	0.4	0.8	15.2	-1.63	62.8*
COc1ccc(C(O)c2nccn2Cc2ccccc2)cc1OC (centres undefined)	0.6	1.1	-8.2	0.533	40.8
Cc1cccc(-c2nnc(SCc3ccc(C#N)cc3)n2Cc2ccco2)c1	0.6	0.6	35.3	-3.02	42.0
CCOC(=O)CSc1nnc(-c2ccc(OC)cc2OC)o1	1.1	1.3	-34.5	0.702	-12.4
CCOCCCNC(=O)C1CCN(S(=O)(=O)N(CC(C)C)CC(C)C)CC1	0.8	0.7	30.0	-0.0516	22.6
